This is a sample that favours compounds with a hit; in the whole collection about 27% have one here.
CYP2C19 inh = inhibitors of human CYP2C19; CYP2C19 Supersomes, luciferin-H EGE luminescence, 30 min; inhibition, % at 5 µM; hit rate 21% among 96,000; P33261;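 active = CYP2C19 inhibition above a set limit at 5 µM in the primary screen, cut at about 50% in these data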
CYP2C9 activ = increases human cytochrome P450 2C9 activity; P11712; recombinant CYP2C9, luciferin-H conversion, luminescence; active compounds read high; factor 1 = untreated enzyme, 0 = blocked; activation factor at 5 µM; hit rate 1.4% among 96,000; AID 1024;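 active = activation factor of 2 or more for CYP2C9 at a 5 µM dose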
CYP2C9 inh = blocks human cytochrome P450 2C9; P11712; CYP2C9 Supersomes, luciferin-H conversion, luminescence; inhibition, % at 5 µM; hit rate 20% among 96,000; AID 777;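 active = blocking of liver enzyme CYP2C9 beyond about 50% at 5 µM, limit read from the data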
CYP2C19 activ = activators of human cytochrome P450 2C19. P33261. recombinant CYP2C19, luciferin-H EGE luminescence; active compounds read high; 0 = fully inhibited enzyme, 1 = untreated enzyme. activation factor at 5 µM. 96,000 tested, under 10 active. AID 1025;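 active = activation factor of at least 2 at 5 µM in the primary screen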
Cav32 inh = human Cav3.2 channel inhibition, primary screen; O95180; Cav3.2-expressing cells, Fluo-4 calcium fluorescence FDSS; active compounds read low; B-score at 10 µM; hit rate 4% among 100,000;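 active = single-dose well whose peak fluorescence ratio is a statistical outlier from its plate by either plate-standardised score or position-corrected B-score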
Large screens that a line does not name were inactive.

CC(=O)O/N=C(/C)c1ncc(C(F)(F)F)cc1N1CCOCC1	none
Cc1noc(C)c1COC(=O)Cc1ccc(Cl)cc1	CYP2C19 inh 92, CYP2C9 inh 55
CC(Oc1ccc(Cl)cc1Cl)C(=O)NC1=NN(c2ccccc2)C(=O)C1 (centres undefined)	CYP2C9 inh 53
O=C(Nc1cc2c(cc1Br)OCCO2)c1cccs1	CYP2C19 inh 57
O=S(=O)(N/N=C\c1ccc2c(c1)OCO2)c1ccc(Cl)cc1	CYP2C9 inh 86
CCOC(=O)C1=C(C)OC(N)=C(C#N)C1c1ccc(O)c(OC)c1 (centres undefined)	none
N/C(=N\c1nc2ccccc2o1)NC(=O)c1ccc(F)cc1	none
CCC1(C)Cc2c(sc3nc(SC)n(Cc4ccccc4)c(=O)c23)CO1 (centres undefined)	CYP2C9 inh 90.3
CCCCNC(=O)NS(=O)(=O)c1ccc(C)cc1	none (no result: CYP2C19 inh, CYP2C9 activ, CYP2C9 inh, CYP2C19 activ)
S=c1[nH]nc(CSCc2ccccc2Cl)n1-c1ccccc1	CYP2C19 inh 72, CYP2C9 inh 76
C=C(C)COc1ccc(-c2nc(N)ncc2-c2ccc(OC)cc2)c(O)c1	CYP2C9 inh 52.4
N#CC1=C(N)C(C#N)(C#N)C(c2cccnc2)C2CC(c3ccccc3)CC=C12 (centres undefined)	CYP2C9 inh 64
CCC(=O)N1CCN=C1SCc1ccccc1Cl	CYP2C19 inh 70
O=C(CSCc1c(Cl)cccc1Cl)Nc1ccc2c(c1)OCO2	CYP2C9 inh 75
CCN1C(=O)N(S(=O)(=O)c2ccc(C)cc2)[C@@H](c2ccccc2)C(C(=O)OC)=C1C	none (no result: CYP2C19 inh, CYP2C9 activ, CYP2C9 inh, CYP2C19 activ)
CC(=O)c1c(C)cc(C)c(CSc2nc(C)cc(=O)[nH]2)c1C	none
CN(C)c1nc(NS(=O)(=O)c2ccc(Cl)cc2)nc(N(C)C)n1	none
COC(=O)c1cn(C(=O)c2ccccc2F)nc1N	none
Cc1nn(C(C)(C)C)c(OC(=O)c2cccs2)c1S(=O)(=O)c1ccccc1	CYP2C9 inh 87
CCOC(=O)c1nc(C)c(C(C)=O)s1	none (no result: CYP2C19 inh, CYP2C9 activ, CYP2C9 inh, CYP2C19 activ)
CCOC(=O)c1ccc(NC(=O)c2cn(-c3ccccc3)nc2-c2ccncc2)cc1	none
CCn1nnnc1-c1ccc(OC)c(S(=O)(=O)Nc2ccc(C)c(C)c2)c1	CYP2C9 inh 62 (no result: Cav32 inh)
C=CCNC(=S)NNC(=O)COc1cccc(Cl)c1	CYP2C19 inh 60.0
COc1ccc(CCC(C(O)C(F)(F)F)S(=O)c2ccccc2)cc1 (centres undefined)	CYP2C19 inh 60.2, CYP2C9 inh 50.3
Cc1cc(C)n(-c2nnc(C)n2NS(C)(=O)=O)n1	none
Cc1cc(-c2ccccc2)nc2cc(C(=O)NCc3ccco3)nn12	none (no result: CYP2C19 inh, CYP2C9 activ, CYP2C9 inh, CYP2C19 activ)
Cc1cc2occ(CC(=O)NC3=NCCS3)c2cc1C(C)C	none
CC(=O)c1cccc(N(C(=O)c2cnccn2)C(C(=O)NCc2ccccc2)c2ccco2)c1 (centres undefined)	CYP2C19 inh 53
Cc1nnc(SCC(N)=O)n1CCc1ccccc1	none (no result: CYP2C19 inh, CYP2C9 activ, CYP2C9 inh, CYP2C19 activ)
CSc1oc(-c2ccco2)nc1S(=O)(=O)c1ccc(F)cc1	none (no result: CYP2C19 inh, CYP2C9 activ, CYP2C9 inh, CYP2C19 activ)
Cc1ccc(C)c(S(=O)(=O)NCc2cccnc2)c1	none (no result: CYP2C19 inh, CYP2C9 activ, CYP2C9 inh, CYP2C19 activ)
O=C(COC(=O)C1COc2ccccc2O1)NC(=O)Nc1ccc2c(c1)OCCO2 (centres undefined)	CYP2C9 inh 66.8
CCN1CC2=C(OC(N)=C(C#N)C2c2cccs2)/C(=C/c2cccs2)C1 (centres undefined)	none
CCCc1cc(=O)oc2cc3oc(C)c(C)c3cc12	CYP2C19 inh 72 (no result: Cav32 inh)
Cc1ccc(NC(=O)CSc2nnc(CCNC(=O)OC(C)(C)C)o2)c(C)c1	none
O=C(c1ccc2c(=O)n(C3CCCC3)c(=S)[nH]c2c1)N1CCc2ccccc21	Cav32 inh -4.6
CCOc1ccc2nc(N/C(N)=N/C(=S)Nc3cccc(C)c3)nc(C)c2c1	Cav32 inh -5.5
O=C(CC1COc2ccccc2O1)Nc1ccccn1 (centres undefined)	none
O=C1NCCN1Cc1cccc(Cl)c1	none (no result: CYP2C19 inh, CYP2C9 activ, CYP2C9 inh, CYP2C19 activ)
COCCCn1c(SCC(=O)OC2CCCCC2)nnc1-c1cccs1	CYP2C19 inh 85
CC(C)N(Cc1nc(-c2ccccc2)no1)C(=O)CCCN1C(=O)c2ccccc2C1=O	CYP2C19 inh 67, CYP2C9 inh 67
CCOc1ccccc1OCC(=O)NN1Cc2ccccc2C1=N	none
Cc1cccc(NC(=O)C2CC(=O)N(c3ccccc3)C2)c1C (centres undefined)	none
